# Data: PubChem BioAssay (Tox21)
# Several values for one entry are separate records, joined by “and”; a condition that tells them apart may be missing. Identical values can stand only once. Results filed as inconclusive are left out. Entries that show only a call come without a potency. More than one record can exist for a structure, and the calls need not agree. Activity calls are given as the source filed them. Unless noted, the call rests on the fitted dose curve; in most records, active means well fitted curve in the direction sought with a large enough effect in the repeat runs; inconclusive means weak or mixed curves; inactive means no such curve, though single readings can be large; an effect the other way counts as inactive or inconclusive.
# What was measured:
# [1] = qHTS assay for identifying genotoxic compounds that show differential cytotoxicity against isogenic chicken DT40 cell lines with known DNA damage response pathways - wild type cell line (AID 743012); further: nearly all actives have a fitted effect of over 60% in size; further: potency means the concentration at half of the fitted maximal effect
# Summary of the method: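 Using parental DT40 (300 cells/well), compounds delivered in DMSO incubate 40 h at 37 C/5% CO2. CellTiter-Glo reagent then stands 30 min at room temperature, and luminescence gives cell viability.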
# [2] = qHTS assay for identifying genotoxic compounds that show differential cytotoxicity against isogenic chicken DT40 cell lines with known DNA damage response pathways - Rev3 mutant cell line (AID 743014); further: nearly all actives have a fitted effect of over 55% in size; further: potency means the concentration at half of the fitted maximal effect
# [3] = qHTS assay for identifying genotoxic compounds that show differential cytotoxicity against isogenic chicken DT40 cell lines with known DNA damage response pathways - Rad54/Ku70 mutant cell line (AID 743015); further: nearly all actives have a fitted effect of over 60% in size; further: potency means the concentration at half of the fitted maximal effect
# [4] = qHTS assay to identify small molecule antagonists of the androgen receptor (AR) signaling pathway - cell viability counter screen (AID 743033; further: nearly all actives have a fitted effect of over 45% in size; further: potency means the concentration at half of the fitted maximal effect)
# [5] = molecular target: Androgen receptor (Homo sapiens) (UniProt P10275); assay: qHTS assay to identify small molecule antagonists of the androgen receptor (AR) signaling pathway using the MDA cell line (AID 743042; further: nearly all actives have a fitted effect of over 55% in size; further: potency means the concentration at half of the fitted maximal effect)
# Summary of the method: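 Antagonist mode: compounds plus R1881 agonist added to MDA-kb2 AR-luc cells, incubated 16 h at 37C. Luciferase reporter luminescence quantified, with multiplexed CellTiter-Fluor readout for cell viability.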
# [6] = qHTS assay to identify small molecule antagonists of the androgen receptor (AR) signaling pathway using the MDA cell line - cell viability counter screen (AID 743041; further: nearly all actives have a fitted effect of over 45% in size; further: potency means the concentration at half of the fitted maximal effect)
# Summary of the method: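 R1881-driven MDA-kb2 AR-luc cells, 3,000/well, were dosed with library compounds for 16 h; cell health came from CellTiter-Fluor fluorescence in the reporter wells.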
# [7] = qHTS assay to identify small molecule antagonists of the glucocorticoid receptor (GR) signaling pathway - cell viability counter screen (AID 720693); further: nearly all actives have a fitted effect of over 55% in size; further: potency means the concentration at half of the fitted maximal effect
# [8] = molecular target: Androgen receptor (Homo sapiens) (UniProt P10275); assay: qHTS assay to identify small molecule agonists of the androgen receptor (AR) signaling pathway using the MDA cell line (AID 743040; further: nearly all actives have a fitted effect of over 20% in size)
# Summary of the method: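 After a 5 h incubation at 37C and 0% CO2, MDA-kb2 reporter cells were dosed with compounds in DMSO and kept 16 h under the same conditions. Luciferase activity was then read as luminescence with ONE-Glo.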
# [9] = molecular target: Androgen receptor (Homo sapiens) (UniProt P10275); assay: qHTS assay to identify small molecule antagonists of the androgen receptor (AR) signaling pathway (AID 743035; active means well fitted inhibition curve with a large enough effect in the signal ratio in the repeat runs, not every such curve was filed as active; the % refers to the signal ratio; further: potency means the concentration at half of the fitted maximal effect)
# Summary of the method: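 Using qHTS, AR-UAS-bla GripTite HEK293 cells received compound, then R1881, and were cultured 16 h at 37C/5% CO2 before a 2 h room-temperature LiveBLAzer B/G FRET substrate step and fluorescence measurement.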
# [10] = molecular target: Androgen receptor (Homo sapiens) (UniProt P10275); assay: qHTS assay to identify small molecule agonists of the androgen receptor (AR) signaling pathway (AID 743036; active means well fitted activation curve with a large enough effect in the signal ratio in the repeat runs, with a control signal flat, not every such curve was filed as active; the % refers to the signal ratio)
# Summary of the method: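 AR-UAS-bla HEK293 cells, plated 4 h before dosing, were treated with compound for 16 h at 37C. beta-Lactamase reporter read after 2 h with LiveBLAzer B/G FRET substrate at room temperature.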
# Androgen receptor (Homo sapiens), sequence (P10275 whole entry, looked up): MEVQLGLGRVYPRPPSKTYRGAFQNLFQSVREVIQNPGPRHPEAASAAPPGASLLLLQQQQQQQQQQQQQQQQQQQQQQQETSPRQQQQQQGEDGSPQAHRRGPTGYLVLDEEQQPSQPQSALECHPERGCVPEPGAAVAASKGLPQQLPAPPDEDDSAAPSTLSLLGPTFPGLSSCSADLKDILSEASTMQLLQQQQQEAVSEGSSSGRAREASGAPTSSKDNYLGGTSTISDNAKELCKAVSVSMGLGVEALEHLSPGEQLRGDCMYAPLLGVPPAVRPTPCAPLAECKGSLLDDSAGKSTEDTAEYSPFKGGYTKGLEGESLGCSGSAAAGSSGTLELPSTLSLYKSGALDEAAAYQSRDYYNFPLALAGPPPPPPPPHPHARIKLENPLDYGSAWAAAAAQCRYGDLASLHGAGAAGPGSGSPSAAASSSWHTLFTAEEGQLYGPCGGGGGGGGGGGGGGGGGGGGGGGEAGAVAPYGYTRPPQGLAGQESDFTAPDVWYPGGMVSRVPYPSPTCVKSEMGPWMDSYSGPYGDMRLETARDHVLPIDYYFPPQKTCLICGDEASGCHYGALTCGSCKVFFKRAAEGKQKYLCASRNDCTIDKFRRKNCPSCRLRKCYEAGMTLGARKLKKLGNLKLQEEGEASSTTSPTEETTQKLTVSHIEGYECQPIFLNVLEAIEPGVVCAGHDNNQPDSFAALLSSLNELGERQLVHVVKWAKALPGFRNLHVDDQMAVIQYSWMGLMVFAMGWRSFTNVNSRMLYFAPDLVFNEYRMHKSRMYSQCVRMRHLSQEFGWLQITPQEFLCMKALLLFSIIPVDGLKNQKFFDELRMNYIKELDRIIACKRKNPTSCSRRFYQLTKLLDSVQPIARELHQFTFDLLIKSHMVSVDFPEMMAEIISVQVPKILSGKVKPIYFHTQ
Compound,Potency [1],Potency [2],Potency [3],Potency [4],Potency [5],Potency [6],Potency [7],outcome [8],Potency [9],Potency [10]
CCN(CC)CCOc1ccc(/C(=C(\Cl)c2ccccc2)c2ccccc2)cc1,1.19 µM (active) and 140 nM (active),422 nM (active) and 24.8 nM (active),1.68 µM (active) and 44.2 nM (active),15.8 µM (active),inactive,–,–,–,–,–
CC(C)(C)c1ccc(O)c(C(C)(C)C)c1,27.3 µM (active),27.2 µM (active) and 24.3 µM (active),30.5 µM (active) and 27.3 µM (active),–,–,inactive,–,–,–,–
NC(N)=NC(=O)Cc1c(Cl)cccc1Cl,–,inactive,inactive,inactive,–,–,inactive,–,–,–
C=CC(=O)OCCCCCCOC(=O)C=C,24.3 µM (active),55.1 µM (active) and 30.6 µM (active),–,–,–,inactive,–,inactive,–,–
BrC1CCC(Br)C(Br)CCC(Br)C(Br)CCC1Br (stereo unspecified),46.1 µM (active),inactive and 41.1 µM (active),–,46.5 µM (active),inactive,inactive,–,inactive,inactive,inactive
O=C(O[C@@H]1Cc2c(O)cc(O)cc2O[C@@H]1c1cc(O)c(O)c(O)c1)c1cc(O)c(O)c(O)c1,–,54.6 µM (active),–,inactive,–,inactive,inactive,–,–,–
NC(Cc1ccc(Cl)cc1)C(=O)O (stereo unspecified),inactive,–,–,inactive,–,inactive,inactive,–,–,–
Nc1ccc(O)cc1,–,–,–,inactive,5.96 µM (active) and 12.2 µM (active) and 25.3 µM (active),29.8 µM (active) and 48.6 µM (active) and 56.6 µM (active),15.1 µM (active) and 25.5 µM (active),inactive,–,inactive
Cc1ccc(S(=O)(=O)Oc2ccc(N=Nc3ccc(-c4ccc(N=Nc5c(O)ccc6cc(S(=O)(=O)O)cc(S(=O)(=O)O)c56)c(C)c4)cc3C)cc2)cc1,–,27.4 µM (active) and 17.8 µM (active),54.7 µM (active) and 11.2 µM (active),inactive,–,–,inactive,inactive,inactive,inactive
NC(=Nc1ccccc1)Nc1ccccc1,–,inactive and 42 µM (active),inactive and 61.1 µM (active),inactive,–,–,inactive,–,–,–
Cc1c(O)cccc1C(=O)N[C@@H](CSc1ccccc1)[C@H](O)CN1C[C@H]2CCCC[C@H]2C[C@H]1C(=O)NC(C)(C)C,11.9 µM (active) and 29.8 µM (active),13.3 µM (active) and 23.7 µM (active),13.3 µM (active) and 18.8 µM (active),19 µM (active) and 16.9 µM (active),26.6 µM (active) and 29.8 µM (active),27.8 µM (active) and 59.5 µM (active),–,inactive,10.7 µM (active) and 6.74 µM (active),–
CCCCOCCOC(=O)c1ccccc1C(=O)OCCOCCCC,–,42.4 µM (active) and 27.3 µM (active),42.4 µM (active) and 61.1 µM (active),53.8 µM (active) and inactive,–,inactive,inactive,–,–,–
C1COC(NC(C2CC2)C2CC2)=N1,inactive,–,–,–,–,inactive,inactive,–,–,–
N[C@@H]1CONC1=O,inactive,inactive,–,inactive,–,inactive,–,–,–,–
CC(C)C(=O)c1c(C(C)C)nn2ccccc12,–,inactive,–,inactive,–,–,inactive,–,–,–
O=C(O)c1cccc(C(=O)O)c1,–,–,–,inactive,–,–,inactive,–,–,–
COc1ccc(CCN2CCC(Nc3nc4ccccc4n3Cc3ccc(F)cc3)CC2)cc1,5.96 µM (active) and 7.01 µM (active),7.5 µM (active) and 6.25 µM (active),–,21.3 µM (active) and 6.3 µM (active),–,39.4 µM (active),–,–,–,–
Cc1ccc(-c2cc(C(F)(F)F)nn2-c2ccc(S(N)(=O)=O)cc2)cc1,23.7 µM (active) and 27.3 µM (active),21.1 µM (active) and 54.3 µM (active) and 24.3 µM (active),–,34.5 µM (active) and 43.6 µM (active),inactive and 60.9 µM (active) and 68.6 µM (active),inactive,–,inactive,23.9 µM (active),inactive
O=C(O)CCc1ccccc1,inactive,inactive,inactive,inactive,–,inactive,–,–,–,–
CCCCCCCCCCCCCCCCCl,–,inactive,inactive,inactive,–,inactive,inactive,–,–,–
CC1=CC(=O)c2ccccc2C1=O,21.1 µM (active) and 13.7 µM (active),23.7 µM (active) and 12.2 µM (active),26.6 µM (active) and 15.4 µM (active),inactive and 21.9 µM (active),inactive and 30.6 µM (active),–,–,inactive,inactive,–
CC[C@@H](N)CO,inactive,inactive,inactive,inactive,–,inactive,–,–,–,–
O=C(Nc1ccccc1SSc1ccccc1NC(=O)c1ccccc1)c1ccccc1,2.45 µM (active) and 1.37 µM (active),1.38 µM (active) and 1.72 µM (active),2.45 µM (active) and 1.72 µM (active),11 µM (active) and 19.5 µM (active),–,–,–,–,–,–
Nc1nc(=S)c2[nH]cnc2[nH]1,–,1.88 µM (active) and 1.33 µM (active) and 686 nM (active),1.33 µM (active) [middle of 4 runs],26.8 µM (active) and 1.95 µM (active),inactive,inactive,–,inactive,16.9 µM (active) and 10.7 µM (active) and 6.92 µM (active),inactive
COc1ccc(Cc2cnc(N)nc2N)cc1OC,–,–,–,inactive,inactive,–,inactive,inactive,inactive,inactive
c1ccc2cc3c(ccc4ccccc43)cc2c1,–,inactive,inactive,inactive,–,–,inactive,–,–,–
C[N+]1([O-])CCOCC1,inactive,inactive,inactive,inactive,–,inactive,–,–,–,–
